# Bioassay records (PubChem BioAssay)
# Rab9 promoter act = activates the Rab9 promoter; Huh7 Rab9 promoter-luciferase reporter, luminescence, 24 h; Potency, µM (titrated, usually from 9.22 µM), for inactives: top-dose activation, negative = inhibition, actives largely listed as activators; 320,000 compounds, 2.8% hits; further: % of control where 0% means no effect; nearly all actives have a fitted effect of over 60% in size
#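 Huh7 cells stably carrying a Rab9 promoter-luciferase reporter, 1500 cells per well in OP-MEM I with 10% FBS, treated with compound 24 hours at 37C. Luciferase activity read by luminescence after 10 minutes with Amplite reagent.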
# ELG1 genotoxic = inducers of genotoxicity in HEK293T ELG1-luciferase cells. HEK293T ELG1-luciferase reporter, luminescence, 16 h. Potency, µM (doses to about 46 µM), for inactives: top-dose activity change, positive = activation, most hits filed as activators. 330,000 compounds, 1.3% hits. AID 504466; further: % of control where 0% means no effect; nearly all actives have a fitted effect of over 60% in size
#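 ELG1-luciferase HEK293T cells, 2,000/well; compound pinned in; 16 hr, 37 °C, 5% CO2; ONE-Glo, 30 min RT; luminescence on CCD imager.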
# ELG1 repair inh = ELG1-dependent DNA repair inhibition. HEK293T ELG1-luciferase reporter, luminescence, 16 h; DNA damage induced by 5-fluorouridine. Potency, µM (highest dose often 46.1 µM), inactives show at the highest dose activity change, negative = inhibition, actives largely listed as inhibitors. 330,000 compounds, 2.3% hits. AID 504467; further: on the % scale 0 is the no-effect control and ±100 the full control effect; nearly all actives have a fitted effect of over 55% in size
#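 Cells (2,000 per well) received 5-fluorouridine plus test compound or DMSO and were incubated 16 hr at 37 °C, 5% CO2. Luciferase activity was read by luminescence 30 min after ONE-Glo addition; signal suppression marked inhibition of damage-induced ELG1 function.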
# FLuc modulator = inhibits or activates purified firefly luciferase, miR-21 counter-screen; P08659; purified FLuc, Km substrates, luminescence inhibition; AID 588342; 360,000 compounds, 6.9% hits; Potency, µM (doses to about 57.5 µM), inactives show top-dose activity change, negative = inhibition, usual class: inhibitors;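 further: plate controls were vehicle for no effect and reference inhibitor for full effect; nearly all actives have a fitted effect of over 55% in size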
# Target sequence (P08659 whole entry, looked up): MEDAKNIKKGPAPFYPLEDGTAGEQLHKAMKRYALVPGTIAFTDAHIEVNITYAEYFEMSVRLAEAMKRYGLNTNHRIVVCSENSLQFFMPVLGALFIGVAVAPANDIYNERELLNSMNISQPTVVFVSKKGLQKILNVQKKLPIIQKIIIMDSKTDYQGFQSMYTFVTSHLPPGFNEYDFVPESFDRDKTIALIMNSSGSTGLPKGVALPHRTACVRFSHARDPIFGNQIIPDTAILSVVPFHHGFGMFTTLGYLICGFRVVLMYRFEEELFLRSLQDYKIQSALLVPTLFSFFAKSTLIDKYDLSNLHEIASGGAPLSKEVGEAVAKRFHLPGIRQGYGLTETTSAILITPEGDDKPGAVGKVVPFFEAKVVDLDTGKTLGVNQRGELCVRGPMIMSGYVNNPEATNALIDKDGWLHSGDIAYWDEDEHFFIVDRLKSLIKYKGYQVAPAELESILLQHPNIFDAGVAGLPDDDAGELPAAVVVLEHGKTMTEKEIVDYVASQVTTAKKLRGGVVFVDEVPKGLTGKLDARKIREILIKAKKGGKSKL
#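 Purified P. pyralis luciferase (10nM final) with 10uM D-luciferin and 10uM ATP (Km levels) in 50mM Tris acetate pH 7.5, 10mM Mg acetate, 0.01% Tween-20, 0.05% BSA; qHTS 6-point titration, ~60 µM downward; luminescence read.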
# NPC1 prom act = activates the NPC1 promoter. 320,000 compounds, 2.4% hits. Potency, µM (highest dose often 9.22 µM), inactives show top-dose activation, hits mostly activators. Huh7 NPC1 promoter luciferase reporter, 24 h; further: % of control where 0% means no effect; nearly all actives have a fitted effect of over 60% in size
#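 Quantitative HTS used a cell-based reporter: Huh7 cells stably bearing the NPC1 promoter upstream of luciferase were treated with compounds for 24 h, and promoter activation was read as luminescence.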
# SMN2 splice up = enhancers of SMN2 splice variant expression; HEK293 SMN2-luciferase splicing reporter, luminescence, 30-36 h; Potency, µM (doses to about 46.1 µM), without a hit: at the top dose activity change, positive = activation, hits mostly activators; 210,000 compounds, 2.8% hits; AID 1458; further: % of control where 0% means no effect; nearly all actives have a fitted effect of over 55% in size
#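 HEK293 cells carry an SMN2 […]–luciferase reporter in which exon 7 inclusion puts luciferase in frame. Cells were plated 10-12 h before compound addition, then incubated 30-36 h at 37C. ONE-Glo luminescence was read; sodium butyrate at 4.5 mM final served as control.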
# ELG1 FLuc counter = luciferase inhibition in cell-free luciferin readout for ELG1 hits; shares compounds with ELG1 repair inh; cell-free firefly luciferase luminescence counter-screen, ViewLux; Potency, µM (highest dose often 46.1 µM), for the others: top-dose activity change, negative = inhibition, most hits filed as inhibitors; 350 compounds, 3% hits; further: on the % scale 0 is the no-effect control and ±100 the full control effect
# ELG1-Luc inh = confirmation of human ELG1-dependent DNA repair inhibitors; shares compounds with ELG1 repair inh; HEK293T ELG1-luciferase levels, luminescence; cells co-treated with 5-fluorouridine; Potency, µM (doses to about 46.1 µM), for inactives: top-dose activity change, negative = inhibition, actives largely listed as inhibitors; 670 compounds, 68% hits; AID 624248; further: on the % scale 0 is the no-effect control and ±100 the full control effect; nearly all actives have a fitted effect of over 55% in size
# ELG1 MMS Luc = inhibits ELG1-dependent repair under MMS stimulation in HEK293T cells. Potency, µM (titrated, usually from 46.1 µM), for inactives: top-dose activity change, negative = inhibition, hits mostly inhibitors. HEK293T luciferase-tagged ELG1 level, MMS stimulated. shares compounds with ELG1 repair inh. 670 compounds, 53% hits. AID 624249; further: on the % scale 0 is the no-effect control and ±100 the full control effect; nearly all actives have a fitted effect of over 60% in size
# ELG1 5FU viab = confirmation of ELG1 repair inhibitors: viability with 5FU; cell viability with 5-FU, ELG1-dependent repair; shares compounds with ELG1 repair inh; Potency, µM (doses to about 46.1 µM), for inactives: top-dose activity change, negative = viability loss, most hits filed as cytotoxic; AID 624250; 670 tested, under 10 active;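 further: ELG1-luc HEK293T cells cotreated with 5-fluorouridine at 10 µM final; viability measured 16 h after compound addition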
# ELG1 MMS viab = confirmation of ELG1 repair inhibitors: viability with MMS | shares compounds with ELG1 repair inh | Cell viability with MMS, ELG1-dependent DNA repair | Potency, µM (top dose mostly 46.1 µM), without a hit: top-dose activity change, negative = viability loss, most hits filed as cytotoxic | 670 compounds, 33% hits | AID 624251;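 further: ELG1-luc HEK293T cells co-treated with 10 µM MMS; viability read 16 h after compound addition; on the % scale 0 is the no-effect control and ±100 the full control effect; nearly all actives have a fitted effect of over 60% in size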
# Cell viab unstim = counter-screen for ELG1 repair inhibitors: unstimulated cell viability; shares compounds with ELG1 repair inh; cell viability counter-screen, unstimulated, luminescence; Potency, µM (highest dose often 45.9 µM), inactives show at the highest dose activity change, negative = loss of viability, usual class: cytotoxic; 900 compounds, 8% hits; AID 624252;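 further: compound exposure lasted 16 hours before reading; on the % scale 0 is the no-effect control and ±100 the full control effect; nearly all actives have a fitted effect of over 55% in size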
# FLuc biochem = counter-screen for ELG1 repair inhibitors: firefly luciferase inhibition. shares compounds with ELG1 repair inh. purified firefly luciferase, luminescence counter-screen. Potency, µM (titrated, usually from 57.5 µM), without a hit: top-dose activity, negative = inhibition, usual class: inhibitors. 350 compounds, 10% hits. AID 624253; further: on the % scale 0 is the no-effect control and ±100 the full control effect
# The depositor's hits bear a star; ? = inconclusive; / = not tested or not shown. This is a sample that favours compounds with a hit; in the whole collection about 9.3% have one here. The call rests on the fitted dose curve; in most records, active means well fitted curve in the direction sought with a large enough effect; inconclusive means small, poorly fitted or top-dose-only effect, or another doubt; inactive means no such curve, though single readings can be large; an effect the other way counts as inactive or inconclusive. Potency means the concentration at half of the fitted maximal effect.
SMILES,Rab9 promoter act,ELG1 genotoxic,ELG1 repair inh,FLuc modulator,NPC1 prom act,SMN2 splice up,ELG1-Luc inh,ELG1 MMS Luc,ELG1 5FU viab,ELG1 MMS viab,Cell viab unstim,others
O=C(COCc1cc(-c2cccs2)on1)Nc1ccc(OC(F)(F)F)cc1,/,/,/,5%,/,/,/,/,/,/,/,
COc1ccc(-c2noc(CCCC(=O)NC3CCCC3)n2)cc1,-26%,-7%,4.6µM*,?,-24%,/,?,5.6µM*,1%,7.1µM*,?,
CCc1c(C)nc2ccc(Br)cc2c1SCCC#N,1%,-10%,4.1µM*,0%,1%,-24%,7.1µM*,16µM*,15%,?,-12%,
CC1CC(=O)c2cnc(Nc3cccc(C(F)(F)F)c3)nc2C1 (stereo unspecified),?,7%,6%,?,19%,0%,/,/,/,/,/,
O=C(CSc1nnc(-c2cccc(Cl)c2)o1)Nc1ccc2c(c1)OCCO2,2.8µM*,21µM*,?,-5%,3.5µM*,11µM*,/,/,/,/,-1%,
CCCC[C@@H]1C=C(C(=O)O)[C@H](c2ccc(C#N)cc2)N1S(=O)(=O)c1ccc(C)cc1,/,2%,-10%,/,/,/,/,/,/,/,/,
Cc1csc(NC(=O)c2ccco2)c1C(=O)c1ccccc1,-3%,8%,-1%,-3%,0%,/,/,/,/,/,/,
COc1cccc2cc(-c3cc(=O)oc4ccc(OCC(C)=O)cc34)oc12,-3%,-5%,2.6µM*,1%,2%,/,6.3µM*,11µM*,8%,-16%,?,
COc1ccc(-c2cc(-c3ccc(C)cc3)nc(SCc3nnc(-c4ccccc4)o3)c2C#N)cc1OC,-4%,6%,2.9µM*,-2%,-3%,-48%,3.2µM*,-12%,?,13%,-3%,ELG1 FLuc counter=-1%;FLuc biochem=0%
CN(CC1CCCO1)S(=O)(=O)c1ccc(C(=O)Nc2nc3cc4c(cc3s2)OCO4)cc1 (stereo unspecified),-44%,-1%,2.6µM*,-5%,-37%,/,4.4µM*,1.1µM*,-17%,1.1µM*,?,
Cc1ccc(C)c(NC(=O)c2cc(C)nc3ccccc23)c1,0%,-3%,-9%,-2%,0%,/,/,/,/,/,/,
CCN(CC(=O)Nc1ccc2c(c1)OCCO2)C(=O)c1ccc(S(=O)(=O)N(C)C)cc1,-1%,-2%,2%,4%,3%,/,/,/,/,/,/,
COc1ccc(NC(=O)CNC(=O)c2nn(-c3ccc(OC)c(Cl)c3)c(=O)c3ccccc23)c(OC)c1,10%,-8%,5.8µM*,2%,0%,/,3.5µM*,-2%,10%,-1%,?,ELG1 FLuc counter=-3%;FLuc biochem=-13%
CCc1ccccc1NC(=O)CN1CCN(CC(=O)Nc2cc(C)ccc2OC)CC1,-15%,-12%,1.6µM*,1%,-1%,/,?,2.2µM*,7%,2.5µM*,-7%,
CC(=O)Nc1ccc(/C=C(\C#N)C(=O)NC2CCCCC2)cc1,-6%,4%,?,0%,-5%,2%,/,/,/,/,/,
COCC1CCN(C(=O)c2cc(COc3cncc(Cl)c3)on2)C1 (stereo unspecified),3%,-5%,?,0%,-2%,/,/,/,/,/,/,
CCCNC(=O)C(=O)Nc1ccc2c(c1)N(S(=O)(=O)c1cccs1)CCC2,-22%,-2%,3.3µM*,7%,-25%,/,16µM*,5.6µM*,?,?,-10%,
CCOc1ccccc1-n1nnnc1SCC(=O)NC(=O)Nc1ccc2c(c1)OCCO2,1%,-1%,?,-16%,1%,-15%,/,/,/,/,/,
COc1cc2c(cc1OC)CN(c1nc(CN3CCOCC3)nc3sc4c(c13)CCCC4)CC2,-2%,-6%,2.9µM*,3%,-9%,-4%,4µM*,10µM*,?,16µM*,?,ELG1 FLuc counter=?;FLuc biochem=-7%
CC#CC(=O)N1CCC(n2nccc2NC(=O)c2ccc3c(c2)OCO3)CC1,20%,17%,?,3%,-7%,/,/,/,/,/,/,
CC(=O)Nc1nonc1-c1nnc(SCC(=O)Nc2ccc(F)cc2F)n1-c1ccccc1,/,/,/,-2%,/,/,/,/,/,/,/,
Cc1cccc(-c2nc(S(=O)(=O)c3ccccc3)c(N3CCN(c4ccccc4)CC3)o2)c1,/,/,/,-1%,/,-3%,/,/,/,/,/,
COC(=O)Cc1c(O)ccn(CCc2c[nH]c3ccccc23)c1=O,-11%,2%,?,-3%,-2%,6%,/,/,/,/,/,
CCOc1ccc(N(CC)C(=O)CSc2n[nH]c(-c3ccccc3)n2)cc1,/,/,/,-19%,/,/,/,/,/,/,/,
COc1cc2c(cc1OC)-c1cc(N3CCc4ccccc43)nc(=O)n1CC2,-2%,2%,?,?,2%,/,2.8µM*,26%,?,?,?,
Cc1ccc(-c2nc(NC(=O)c3cc(C(C)(C)C)nn3C)sc2C)cc1Cl,-9%,-5%,4.6µM*,-2%,-4%,/,?,-19%,3%,?,?,
Cc1[nH][nH]c(=O)c1N=Nc1ccc(Cl)cc1,-8%,-7%,-23%,-12%,-5%,-14%,/,/,/,/,/,
Cc1c(C(C)C)c(=O)n(-c2ccc(S(=O)(=O)NCc3ccccc3)cc2)n1C,-28%,-9%,1.5µM*,-2%,-33%,/,?,1.3µM*,-5%,1.3µM*,?,
